Data: PubChem BioAssay AID1986 (Sanford-Burnham Center for Chemical Genomics, 2009)
Out of some 290,000 compounds screened, about 890 (0.31%) were called active. Cut-off read from the data, not from the text of the source: active = inhibition mostly above about 52% (no sharp cut-off); inactive = mostly below about 76%. Many of the other results were omitted from the sample, so actives are more common in it than they were.

Assay: inhibitors of HIV fusion peptide binding, primary screen, biochemical, uHTS, fluorescence dequenching (AID 1986)
Settings: cell-free peptide binding, 30 min, stronger effect = higher value
[1] = measured here: repeat confirmation average inhibition, at 18.6 µM

With `CCOc1ccc(N2C(=O)C3Sc4[nH]c(=O)sc4C(/C=C/c4ccccc4)C3C2=O)cc1` (stereo unspecified) as the compound, how does the inhibition (at 20 µM) read?
Its inhibition is 53.6% (active).

For `N#Cc1c(C(F)(F)F)cc(-c2ccccc2)nc1SCc1nc(N)nc(N2CCOCC2)n1`, which inhibition (at 20 µM) is on record?
The inhibition was 66.7% (active).

What does the source list for `COC(=O)CCCC1=CC2=CC(=O)C(C)(OC(=O)C3CCCC3)C(=O)C2=CO1` (stereo unspecified)?
inhibition (at 20 µM): 52.5% (inactive); inhibition [1]: 24.7%

For `CCCN1C=CC(=C/C=C(\C#N)C(=O)OCC)C=C1`, which inhibition (at 20 µM) is on record?
Its inhibition is 0.7% (inactive).

With `CC(C)c1ccc(S(=O)(=O)/N=C2/C=CC(=O)c3ccccc32)cc1` as the compound, how does the inhibition (at 20 µM) read?
Its inhibition is 3.8% (inactive).

Which inhibition (at 20 µM) does the source give for `Cc1cc(/C=C\c2ccccc2)nc2ccccc12` here?
The inhibition was 1.2% (inactive).

With `CCCN1CCN(c2nc(-c3cccs3)nc3ccccc23)CC1` as the compound, how does the inhibition (at 20 µM) read?
The inhibition was 0.8% (inactive).

Which results are given for `Cn1cccc1/C=C1\SC(=S)N(NC(=O)c2ccccc2O)C1=O`?
inhibition (at 20 µM): 66.2% (inactive); inhibition [1]: 25.2%

With `CN(/C=C/C(=C\C=[N+](C)c1ccccc1)OCCCS(=O)(=O)[O-])c1ccccc1` as the compound, how does the inhibition (at 20 µM) read?
The inhibition was 24.5% (inactive).

With `O=C(O)CN1C(=O)/C(=C/c2ccc(N3CCCCC3)o2)SC1=S` as the compound, how does the inhibition (at 20 µM) read?
Its inhibition is 7.4% (inactive).

Which inhibition (at 20 µM) does the source give for `O=C1/C(=C\c2ccco2)SC(=S)N1c1ccccc1` here?
Its inhibition is 41.6% (inactive).

With `CC(C)(C)c1ccc(/C=C2\Oc3c(ccc(O)c3CN3CCN(CCO)CC3)C2=O)cc1` as the compound, how does the inhibition (at 20 µM) read?
Its inhibition is 17.8% (inactive).

For `N#Cc1c(N2CCCCC2)nc(N2CCCCC2)c2c1CCN(Cc1ccccc1)C2`, which inhibition (at 20 µM) is on record?
Its inhibition is 8.7% (inactive).

Which inhibition (at 20 µM) does the source give for `O=C(Nc1sc2c(c1C(=O)O)CCCC2)C(=O)N1CCOCC1` here?
Its inhibition is 2.6% (inactive).

Which inhibition (at 20 µM) does the source give for `CSC1=NSC2=NC(=O)/C(=C\c3coc4ccccc4c3=O)C(=N)N12` here?
Its inhibition is 44.5% (inactive).

With `Nc1nnc(CC(=O)N/N=C\c2cc([N+](=O)[O-])ccc2O)s1` as the compound, how does the inhibition (at 20 µM) read?
The inhibition was 15.7% (inactive).

Which inhibition (at 20 µM) does the source give for `N#C/C(=C\c1ccc(-c2ccc(C(=O)O)cc2)o1)C(=O)NCC1CCCO1` (stereo unspecified) here?
Its inhibition is 11.9% (inactive).

With `Fc1ccc(N2CCN(C(c3cccs3)c3nnnn3CCc3ccccc3)CC2)cc1` (stereo unspecified) as the compound, how does the inhibition (at 20 µM) read?
The inhibition was -1.4% (inactive).

With `Cc1ccc(N2C(=O)c3ccc(C(=O)O)cc3C2=O)c(C)c1` as the compound, how does the inhibition (at 20 µM) read?
Its inhibition is -0.3% (inactive).

Which inhibition (at 20 µM) does the source give for `COC(=O)c1cnn(-c2ccc(F)cc2F)c1/C=N/NC(N)=S` here?
Its inhibition is -1.1% (inactive).

Which inhibition (at 20 µM) does the source give for `Cc1ccc(-n2c(=O)c3ccc(C(=O)NCc4ccco4)cc3n(Cc3ccccc3C#N)c2=O)cc1` here?
The inhibition was -1.1% (inactive).

Which inhibition (at 20 µM) does the source give for `Cc1cccc2c(N=Nc3ccccc3)c(O)[nH]c12` here?
The inhibition was 52.7% (active).

And the inhibition [1]?
Its inhibition is 60.4%.

For `COc1cc(OC)c(OC)cc1CNCCNC(=O)c1ccco1`, which inhibition (at 20 µM) is on record?
Its inhibition is 1.1% (inactive).

For `Cc1ccc(C2C3CSCC=C3C(C#N)=C(N)C2(C#N)C#N)cc1` (stereo unspecified), which inhibition (at 20 µM) is on record?
Its inhibition is 22.2% (inactive).

With `O=C1NC(=S)S/C1=C\c1ccc(SCc2ccco2)o1` as the compound, how does the inhibition (at 20 µM) read?
Its inhibition is 53.5% (active).

For `CCNc1nc(NC(C)C)nc(SCCOC(=O)c2ccccc2)n1`, which inhibition (at 20 µM) is on record?
The inhibition was 2.3% (inactive).

With `COCCCN(C(=O)c1ccco1)c1nc(-c2ccc(OC)cc2)cs1` as the compound, how does the inhibition (at 20 µM) read?
The inhibition was 2.9% (inactive).

For `Cc1cccn2c(=O)c3cc(C(=O)NCc4cccnc4)c(=N)n(C)c3nc12`, which inhibition (at 20 µM) is on record?
Its inhibition is -1.4% (inactive).

For `COc1cc2c(cc1OC)CN(C(=O)c1sc(-c3cnccn3)nc1C)CC2`, which inhibition (at 20 µM) is on record?
The inhibition was 0.1% (inactive).

For `COc1ccccc1N1CCN(C(=O)CCc2ccc(S(=O)(=O)NCC(C)C)cc2)CC1`, which inhibition (at 20 µM) is on record?
The inhibition was 0.1% (inactive).

With `COc1ccc([N+](=O)[O-])cc1NC(=O)COC(C)=O` as the compound, how does the inhibition (at 20 µM) read?
Its inhibition is -1.8% (inactive).

Which inhibition (at 20 µM) does the source give for `CCC(=O)OCc1cc2cccc(C)c2[nH]c1=O` here?
Its inhibition is -1.9% (inactive).

Which inhibition (at 20 µM) does the source give for `O=C(Nc1nnc(CCc2ccccc2)s1)c1ccc(F)cc1` here?
The inhibition was 1.8% (inactive).

For `C=Cn1cc[n+](CC(=O)c2ccc(OC)cc2)c1`, which inhibition (at 20 µM) is on record?
Its inhibition is -0.9% (inactive).

For `O=C(Nc1ccc(N2CCOCC2)cc1)C1(S(=O)(=O)c2ccccc2)CC1`, which inhibition (at 20 µM) is on record?
The inhibition was -1.1% (inactive).

For `COc1ccccc1N1C(=O)c2cccc3c(N(C)CCO)ccc(c23)C1=O`, which inhibition (at 20 µM) is on record?
The inhibition was 64% (active).

And the inhibition [1]?
The inhibition was 61.6%.

Which inhibition (at 20 µM) does the source give for `CC(C)NC(=O)CSc1nnc(-c2ccc(S(=O)(=O)N3CCCC3)cc2)n1CC1CCCO1` (stereo unspecified) here?
Its inhibition is -1.1% (inactive).

For `CCOC(=O)C1=C(CC)OC(N)=C(C#N)C1c1ccc(OC)c(C)c1OC` (stereo unspecified), which inhibition (at 20 µM) is on record?
The inhibition was -1.8% (inactive).

Which inhibition (at 20 µM) does the source give for `N#Cc1cc(C(=O)c2ccccc2O)cn(-c2nccs2)c1=O` here?
Its inhibition is 52.8% (active).

What about the inhibition [1] of the same compound?
Its inhibition is 99.4%.

With `C/C(C/C(C)=C1/SC(=S)NC1=O)=C1\SC(=S)NC1=O` as the compound, how does the inhibition (at 20 µM) read?
The inhibition was 69.5% (active).

With `COc1ccc2c(c1)CC/C(=C/c1ccco1)C2=O` as the compound, how does the inhibition (at 20 µM) read?
Its inhibition is 44.1% (inactive).

For `O=C(Nc1ccccc1C(=O)O)/C(=C/c1ccc([N+](=O)[O-])cc1)NC(=O)c1ccc(Br)o1`, which inhibition (at 20 µM) is on record?
The inhibition was 20.5% (inactive).

For `COc1cc(/C=N/NC(=S)NCCN2CCOCC2)cc(OC)c1OC`, which inhibition (at 20 µM) is on record?
The inhibition was -0.8% (inactive).

For `COC(=O)Nc1sc2c(c1C(N)=O)CCC(C)C2` (stereo unspecified), which inhibition (at 20 µM) is on record?
Its inhibition is 0.2% (inactive).

For `O=c1ccc(C(F)(F)F)cn1Cc1cc(=O)n2cc(Br)ccc2n1`, which inhibition (at 20 µM) is on record?
The inhibition was 1.6% (inactive).

What does the source list for `CCNc1ccc(Br)cc(C(=O)/C=C/c2ccc(Cl)cc2Cl)c1=O`?
inhibition (at 20 µM): 63.3% (inactive); inhibition [1]: 13.7%

For `CCCCCn1c(=O)[nH]c2cc(C(=O)NCCN3CCCCC3C)ccc2c1=O` (stereo unspecified), which inhibition (at 20 µM) is on record?
The inhibition was 0.7% (inactive).

With `COc1ccc2nc(C)cc(NCc3cccc(C(F)(F)F)c3)c2c1` as the compound, how does the inhibition (at 20 µM) read?
The inhibition was -0.7% (inactive).

Which inhibition (at 20 µM) does the source give for `Cc1cc(/C=C(/C#N)c2nc3ccccc3[nH]2)c(C)n1-c1cc(C(=O)O)cc(C(=O)O)c1` here?
Its inhibition is 63.6% (inactive).

And the inhibition [1]?
The inhibition was 40.2%.

For `CCOC(=O)c1ccc(NC(=S)NCC(O)c2ccccc2)cc1` (stereo unspecified), which inhibition (at 20 µM) is on record?
The inhibition was 8.7% (inactive).

Which inhibition (at 20 µM) does the source give for `COc1ccccc1C(=O)NNC(=O)c1ccc2ccccc2c1` here?
The inhibition was 0.5% (inactive).

For `Cc1ccc(C)c(C(=O)CSc2nc3ccccc3c(=O)[nH]2)c1`, which inhibition (at 20 µM) is on record?
The inhibition was 1.9% (inactive).

With `Cc1cc(C)c2nc(-c3ccccn3)cc(C(=O)Nc3ccc(S(=O)(=O)Nc4cc(C)on4)cc3)c2c1` as the compound, how does the inhibition (at 20 µM) read?
Its inhibition is 59% (inactive).

What about the inhibition [1] of the same compound?
The inhibition was 21.6%.

What does the source list for `COc1cc(/C=C2/C(=O)NN(c3ccc(Cl)cc3)C2=O)cc(OC)c1O`?
inhibition (at 20 µM): 93.4% (active); inhibition [1]: 53.7%

For `O=C(CSC1=NCCS1)N1CCCC1`, which inhibition (at 20 µM) is on record?
Its inhibition is 4.9% (inactive).

For `COc1ccc(OC)c(C2Nc3c(Cl)ccc(C(=O)O)c3C3C=CCC32)c1` (stereo unspecified), which inhibition (at 20 µM) is on record?
The inhibition was 38.2% (inactive).

With `CC(C)C(C(=O)O)N1C(=O)/C(=C/C=C/c2ccco2)SC1=S` (stereo unspecified) as the compound, how does the inhibition (at 20 µM) read?
Its inhibition is 76.1% (inactive).

What about the inhibition [1] of the same compound?
Its inhibition is 36.6%.

With `OCC[n+]1ccc(/C=C/c2c[nH]c3ccccc23)cc1` as the compound, how does the inhibition (at 20 µM) read?
The inhibition was 53% (active).

With `N#CC1(C#N)C(c2ccccc2)OC23CCCCCC2C1(C#N)C(=N)O3` (stereo unspecified) as the compound, how does the inhibition (at 20 µM) read?
The inhibition was 10% (inactive).

For `COc1ccc2sc(/C=C/c3ccccc3O)[n+](C)c2c1`, which inhibition (at 20 µM) is on record?
The inhibition was 69.1% (active).

What about the inhibition [1] of the same compound?
The inhibition was 88.7%.
